How the values were obtained:
Test in all cases: DAPPL (digital affinity profiling via proximity ligation, sequencing); 10 mM Tris-HCl pH 7.5, 50 mM NaCl, 1 mM DTT, 4% glycerol, room temperature, 30 min; GST-TFs on glutathione beads, 16-mer random dsDNA library, 0.1% formaldehyde crosslink after washing; high values mean tight binding
[1] = target: T1, FLI1 (Homo sapiens, UniProt Q01543 1-452); conditions: protein: recombinant; tags: N-terminal GST; dsDNA, one strand shown
T1 sequence: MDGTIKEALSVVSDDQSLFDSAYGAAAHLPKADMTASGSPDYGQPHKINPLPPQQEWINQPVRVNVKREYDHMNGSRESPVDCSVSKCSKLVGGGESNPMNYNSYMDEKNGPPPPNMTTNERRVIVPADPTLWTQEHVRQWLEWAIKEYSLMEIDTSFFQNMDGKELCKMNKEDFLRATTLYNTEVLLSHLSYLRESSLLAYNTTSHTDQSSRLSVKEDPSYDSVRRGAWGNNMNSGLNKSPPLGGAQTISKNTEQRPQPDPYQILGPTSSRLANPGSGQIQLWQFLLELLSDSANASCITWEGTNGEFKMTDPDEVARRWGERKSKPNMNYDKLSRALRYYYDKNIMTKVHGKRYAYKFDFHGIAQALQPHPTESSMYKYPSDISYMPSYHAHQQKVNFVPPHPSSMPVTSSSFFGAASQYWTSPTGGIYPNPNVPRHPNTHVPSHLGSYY
Procedure, shortened: (§1)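 Human transcription factors carrying a GST fusion were produced in yeast, bound to glutathione beads, tagged with DNA barcodes and pooled together with a tag-only sample. Each pool was held with 200 nmole of a random double-stranded 16-mer DNA library in Tris/NaCl/DTT/glycerol buffer for 30 min at room temperature, then washed, crosslinked in 0.1% formaldehyde, proximity-ligated with BsaI/T4 ligase (1 h, 37 °C), PCR-amplified and sequenced on an Illumina NextSeq500. Binding signal is the read frequency of each hexamer for a given factor divided by its frequency in the tag-only sample.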

[2] = target: T2, ELK1 (Homo sapiens, UniProt P19419 1-428); conditions: protein: recombinant; tags: N-terminal GST; dsDNA, one strand shown
T2 sequence: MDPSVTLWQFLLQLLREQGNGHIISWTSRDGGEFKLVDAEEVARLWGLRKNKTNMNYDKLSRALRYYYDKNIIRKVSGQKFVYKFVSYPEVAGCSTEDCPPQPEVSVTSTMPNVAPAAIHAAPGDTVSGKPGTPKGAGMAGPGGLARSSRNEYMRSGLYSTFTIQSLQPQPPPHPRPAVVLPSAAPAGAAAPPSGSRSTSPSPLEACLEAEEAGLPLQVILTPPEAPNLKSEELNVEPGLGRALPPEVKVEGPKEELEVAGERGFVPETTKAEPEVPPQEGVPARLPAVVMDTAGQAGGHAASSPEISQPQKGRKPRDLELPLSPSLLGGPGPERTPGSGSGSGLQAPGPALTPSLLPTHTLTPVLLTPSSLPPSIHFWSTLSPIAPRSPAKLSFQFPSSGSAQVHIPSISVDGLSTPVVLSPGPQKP
Procedure, shortened: as §1

[3] = target: T3, GABPA (Homo sapiens, UniProt Q06546 1-454); conditions: protein: recombinant; tags: N-terminal GST; dsDNA, one strand shown
T3 sequence: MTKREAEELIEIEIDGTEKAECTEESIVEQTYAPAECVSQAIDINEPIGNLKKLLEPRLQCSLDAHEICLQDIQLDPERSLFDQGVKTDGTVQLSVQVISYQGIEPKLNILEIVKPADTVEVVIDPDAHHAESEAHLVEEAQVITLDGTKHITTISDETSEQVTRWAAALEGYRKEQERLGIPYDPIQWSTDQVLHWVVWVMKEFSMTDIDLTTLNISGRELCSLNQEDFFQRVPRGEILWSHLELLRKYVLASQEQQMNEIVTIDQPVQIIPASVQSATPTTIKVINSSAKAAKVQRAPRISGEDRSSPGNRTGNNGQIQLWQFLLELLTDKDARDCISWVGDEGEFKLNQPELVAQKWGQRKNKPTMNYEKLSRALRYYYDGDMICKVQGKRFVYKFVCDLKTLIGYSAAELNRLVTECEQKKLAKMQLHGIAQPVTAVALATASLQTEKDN
Procedure, shortened: as §1

[4] = target: ELF1 (Homo sapiens, UniProt P32519 1-619); conditions: protein: recombinant; tags: N-terminal GST; dsDNA, one strand shown
Procedure, shortened: as §1

[5] = target: ETV5 (Homo sapiens, UniProt P41161 1-510); conditions: protein: recombinant; tags: N-terminal GST; dsDNA, one strand shown
Procedure, shortened: as §1

[6] = target: HSF1 (Homo sapiens, UniProt Q00613 1-529); conditions: protein: recombinant; tags: N-terminal GST; chain copies: 3; dsDNA, one strand shown
Procedure, shortened: as §1

[7] = target: T4, SPIC (Homo sapiens, UniProt Q8N5J4 1-248); conditions: protein: recombinant; tags: N-terminal GST; dsDNA, one strand shown
T4 sequence: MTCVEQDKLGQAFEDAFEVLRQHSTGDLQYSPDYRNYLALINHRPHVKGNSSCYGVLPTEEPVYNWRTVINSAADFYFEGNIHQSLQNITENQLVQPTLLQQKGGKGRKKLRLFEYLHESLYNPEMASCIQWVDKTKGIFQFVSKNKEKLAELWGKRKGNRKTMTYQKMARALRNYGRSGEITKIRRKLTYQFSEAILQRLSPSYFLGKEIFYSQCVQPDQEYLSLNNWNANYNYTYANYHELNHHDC
Procedure, shortened: as §1

[8] = target: ELF4 (Homo sapiens, UniProt Q99607 1-663); conditions: protein: recombinant; tags: N-terminal GST; dsDNA, one strand shown
Procedure, shortened: as §1

[9] = target: T5, ELK4 (Homo sapiens, UniProt P28324-2 1-405); conditions: protein: recombinant; tags: N-terminal GST; dsDNA, one strand shown
T5 sequence: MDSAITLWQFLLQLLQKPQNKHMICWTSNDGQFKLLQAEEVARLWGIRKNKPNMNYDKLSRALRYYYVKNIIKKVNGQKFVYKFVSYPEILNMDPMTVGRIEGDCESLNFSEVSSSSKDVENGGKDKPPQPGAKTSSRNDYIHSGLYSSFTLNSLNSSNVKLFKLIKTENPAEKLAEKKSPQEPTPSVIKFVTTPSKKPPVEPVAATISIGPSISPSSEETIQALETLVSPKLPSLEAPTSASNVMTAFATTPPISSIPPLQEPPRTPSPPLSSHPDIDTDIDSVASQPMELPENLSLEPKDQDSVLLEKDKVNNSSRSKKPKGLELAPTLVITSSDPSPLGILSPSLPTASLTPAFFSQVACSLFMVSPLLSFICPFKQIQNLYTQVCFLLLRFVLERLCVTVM
Procedure, shortened: as §1

[10] = target: T6, ETV2 (Homo sapiens, UniProt O00321 1-342); conditions: protein: recombinant; tags: N-terminal GST; dsDNA, one strand shown
T6 sequence: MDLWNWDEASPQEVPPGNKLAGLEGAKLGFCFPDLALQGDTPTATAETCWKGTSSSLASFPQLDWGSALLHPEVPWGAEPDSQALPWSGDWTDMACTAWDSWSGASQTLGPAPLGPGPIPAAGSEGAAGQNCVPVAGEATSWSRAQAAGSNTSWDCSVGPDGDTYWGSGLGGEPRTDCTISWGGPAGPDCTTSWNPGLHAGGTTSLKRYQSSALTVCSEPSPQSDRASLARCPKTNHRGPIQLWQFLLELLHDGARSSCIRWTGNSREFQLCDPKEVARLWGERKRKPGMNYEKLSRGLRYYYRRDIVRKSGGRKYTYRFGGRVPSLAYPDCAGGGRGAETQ
Procedure, shortened: as §1

[11] = target: ETV1 (Homo sapiens, UniProt P50549 1-477); conditions: protein: recombinant; tags: N-terminal GST; dsDNA, one strand shown
Procedure, shortened: as §1

[12] = target: T7, ERG (Homo sapiens, UniProt P11308 1-479); conditions: protein: recombinant; tags: N-terminal GST; dsDNA, one strand shown
T7 sequence: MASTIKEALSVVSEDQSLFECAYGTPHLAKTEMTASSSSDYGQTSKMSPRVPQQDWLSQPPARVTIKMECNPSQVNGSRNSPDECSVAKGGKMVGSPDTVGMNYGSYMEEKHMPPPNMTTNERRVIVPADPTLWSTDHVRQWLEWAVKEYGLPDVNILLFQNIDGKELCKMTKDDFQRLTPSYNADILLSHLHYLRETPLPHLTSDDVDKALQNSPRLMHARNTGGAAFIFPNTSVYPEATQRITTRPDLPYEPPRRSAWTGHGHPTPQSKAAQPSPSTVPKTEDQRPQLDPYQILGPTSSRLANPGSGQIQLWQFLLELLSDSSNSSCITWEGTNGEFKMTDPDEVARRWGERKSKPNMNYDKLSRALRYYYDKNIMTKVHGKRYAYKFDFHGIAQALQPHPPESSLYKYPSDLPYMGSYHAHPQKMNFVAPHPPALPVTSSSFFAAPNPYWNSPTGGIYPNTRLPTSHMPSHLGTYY
Procedure, shortened: as §1

[13] = target: T8, EHF (Homo sapiens, UniProt Q9NZC4 1-300); conditions: protein: recombinant; tags: N-terminal GST; dsDNA, one strand shown
T8 sequence: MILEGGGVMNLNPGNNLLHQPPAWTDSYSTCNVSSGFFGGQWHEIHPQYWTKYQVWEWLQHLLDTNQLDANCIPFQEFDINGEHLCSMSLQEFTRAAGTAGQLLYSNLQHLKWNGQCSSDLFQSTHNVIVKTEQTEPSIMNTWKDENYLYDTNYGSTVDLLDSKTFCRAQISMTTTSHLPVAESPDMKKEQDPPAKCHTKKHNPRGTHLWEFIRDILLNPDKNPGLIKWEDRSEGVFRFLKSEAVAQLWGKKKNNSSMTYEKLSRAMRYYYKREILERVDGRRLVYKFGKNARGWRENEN
Procedure, shortened: as §1

[14] = target: SPI1 (Homo sapiens, UniProt P17947 1-270); conditions: protein: recombinant; tags: N-terminal GST; dsDNA, one strand shown
Procedure, shortened: as §1

[15] = target: SPIB (Homo sapiens, UniProt Q01892 1-262); conditions: protein: recombinant; tags: N-terminal GST; dsDNA, one strand shown
Procedure, shortened: as §1

[16] = target: T9, FEV (Homo sapiens, UniProt Q99581 1-238); conditions: protein: recombinant; tags: N-terminal GST; dsDNA, one strand shown
T9 sequence: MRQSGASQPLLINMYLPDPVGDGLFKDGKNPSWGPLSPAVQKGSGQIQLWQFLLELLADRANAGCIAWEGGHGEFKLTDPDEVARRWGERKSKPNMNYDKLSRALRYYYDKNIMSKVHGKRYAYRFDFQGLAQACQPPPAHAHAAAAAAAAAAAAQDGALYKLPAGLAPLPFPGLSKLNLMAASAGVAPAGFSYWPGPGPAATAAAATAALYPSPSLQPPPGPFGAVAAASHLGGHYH
Procedure, shortened: as §1

[17] = target: CRX (Homo sapiens, UniProt O43186 1-299); conditions: protein: recombinant; tags: N-terminal GST; dsDNA, one strand shown
Procedure, shortened: as §1

Chain of ELF4 (Q99607 whole entry): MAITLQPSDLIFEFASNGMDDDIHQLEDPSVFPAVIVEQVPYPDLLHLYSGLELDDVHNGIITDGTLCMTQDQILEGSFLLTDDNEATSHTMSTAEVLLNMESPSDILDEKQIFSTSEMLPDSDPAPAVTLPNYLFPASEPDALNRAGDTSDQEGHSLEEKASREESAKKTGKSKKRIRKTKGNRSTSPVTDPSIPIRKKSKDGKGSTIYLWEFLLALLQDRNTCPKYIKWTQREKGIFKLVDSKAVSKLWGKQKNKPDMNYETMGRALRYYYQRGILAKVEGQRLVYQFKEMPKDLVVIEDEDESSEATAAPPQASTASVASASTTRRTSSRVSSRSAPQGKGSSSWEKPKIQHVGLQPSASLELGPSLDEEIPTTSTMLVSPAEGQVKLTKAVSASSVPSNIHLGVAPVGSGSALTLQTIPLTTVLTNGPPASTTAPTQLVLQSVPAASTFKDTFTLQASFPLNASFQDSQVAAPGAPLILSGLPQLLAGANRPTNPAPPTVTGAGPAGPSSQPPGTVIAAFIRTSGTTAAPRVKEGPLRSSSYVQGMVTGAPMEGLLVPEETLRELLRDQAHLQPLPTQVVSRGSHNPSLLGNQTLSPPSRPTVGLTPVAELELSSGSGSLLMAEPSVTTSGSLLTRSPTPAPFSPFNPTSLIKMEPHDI
Chain of HSF1 (Q00613 whole entry): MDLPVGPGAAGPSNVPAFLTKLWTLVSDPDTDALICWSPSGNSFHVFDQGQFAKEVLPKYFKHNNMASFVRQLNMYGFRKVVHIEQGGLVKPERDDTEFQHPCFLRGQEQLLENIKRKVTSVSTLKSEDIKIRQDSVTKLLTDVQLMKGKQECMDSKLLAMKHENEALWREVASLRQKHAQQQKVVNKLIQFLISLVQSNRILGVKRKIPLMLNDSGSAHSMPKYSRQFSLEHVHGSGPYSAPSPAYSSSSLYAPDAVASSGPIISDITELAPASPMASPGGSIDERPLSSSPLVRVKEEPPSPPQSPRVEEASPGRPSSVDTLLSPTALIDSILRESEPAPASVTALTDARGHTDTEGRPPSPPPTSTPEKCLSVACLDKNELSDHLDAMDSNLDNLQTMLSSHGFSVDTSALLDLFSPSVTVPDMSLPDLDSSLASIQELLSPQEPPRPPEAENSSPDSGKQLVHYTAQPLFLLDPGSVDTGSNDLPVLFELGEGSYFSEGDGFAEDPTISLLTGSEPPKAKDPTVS
Chain of ELF1 (P32519 whole entry): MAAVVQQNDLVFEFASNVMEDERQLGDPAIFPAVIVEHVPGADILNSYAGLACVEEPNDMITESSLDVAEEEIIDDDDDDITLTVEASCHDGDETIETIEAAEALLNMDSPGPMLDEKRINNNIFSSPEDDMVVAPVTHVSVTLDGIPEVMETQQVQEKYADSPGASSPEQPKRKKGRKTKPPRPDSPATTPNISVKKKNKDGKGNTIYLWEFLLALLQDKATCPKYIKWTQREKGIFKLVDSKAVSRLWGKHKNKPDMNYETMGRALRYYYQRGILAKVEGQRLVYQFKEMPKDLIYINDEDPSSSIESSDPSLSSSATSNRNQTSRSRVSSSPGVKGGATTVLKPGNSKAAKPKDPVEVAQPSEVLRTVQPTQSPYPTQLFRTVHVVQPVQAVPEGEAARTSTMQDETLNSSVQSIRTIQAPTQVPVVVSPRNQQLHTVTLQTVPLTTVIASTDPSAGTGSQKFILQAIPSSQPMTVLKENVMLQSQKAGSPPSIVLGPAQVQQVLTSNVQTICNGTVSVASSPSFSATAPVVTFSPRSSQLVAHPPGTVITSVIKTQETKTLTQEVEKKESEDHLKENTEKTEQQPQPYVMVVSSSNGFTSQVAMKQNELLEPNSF
Chain of ETV1 (P50549 whole entry): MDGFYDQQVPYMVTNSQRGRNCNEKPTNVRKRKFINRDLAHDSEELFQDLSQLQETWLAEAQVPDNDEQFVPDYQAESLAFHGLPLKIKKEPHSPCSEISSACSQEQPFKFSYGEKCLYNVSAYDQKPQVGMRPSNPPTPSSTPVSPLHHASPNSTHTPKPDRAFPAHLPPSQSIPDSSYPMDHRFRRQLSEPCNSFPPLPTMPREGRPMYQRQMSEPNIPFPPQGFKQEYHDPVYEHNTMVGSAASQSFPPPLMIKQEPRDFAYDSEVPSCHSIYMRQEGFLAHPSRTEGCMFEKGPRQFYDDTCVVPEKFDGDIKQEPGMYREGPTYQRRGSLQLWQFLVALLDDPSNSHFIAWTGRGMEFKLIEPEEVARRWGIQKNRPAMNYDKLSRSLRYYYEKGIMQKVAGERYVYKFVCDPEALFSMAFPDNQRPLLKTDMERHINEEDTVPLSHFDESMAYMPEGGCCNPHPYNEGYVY
Chain of ETV5 (P41161 whole entry): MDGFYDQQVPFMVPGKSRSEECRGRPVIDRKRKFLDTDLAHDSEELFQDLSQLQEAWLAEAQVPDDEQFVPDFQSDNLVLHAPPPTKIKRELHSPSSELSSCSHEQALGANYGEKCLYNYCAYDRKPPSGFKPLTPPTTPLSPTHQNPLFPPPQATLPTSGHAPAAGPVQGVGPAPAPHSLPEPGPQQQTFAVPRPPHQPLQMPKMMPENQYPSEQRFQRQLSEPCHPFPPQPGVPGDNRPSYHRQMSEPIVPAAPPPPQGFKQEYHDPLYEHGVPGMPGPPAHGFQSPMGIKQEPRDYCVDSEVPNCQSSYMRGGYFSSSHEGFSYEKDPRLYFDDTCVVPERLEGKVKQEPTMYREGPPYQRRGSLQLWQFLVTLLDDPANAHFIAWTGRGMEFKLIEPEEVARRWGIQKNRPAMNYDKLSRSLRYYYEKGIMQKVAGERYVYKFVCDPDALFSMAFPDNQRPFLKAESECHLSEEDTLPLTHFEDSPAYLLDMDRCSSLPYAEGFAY
Chain of CRX (O43186 whole entry): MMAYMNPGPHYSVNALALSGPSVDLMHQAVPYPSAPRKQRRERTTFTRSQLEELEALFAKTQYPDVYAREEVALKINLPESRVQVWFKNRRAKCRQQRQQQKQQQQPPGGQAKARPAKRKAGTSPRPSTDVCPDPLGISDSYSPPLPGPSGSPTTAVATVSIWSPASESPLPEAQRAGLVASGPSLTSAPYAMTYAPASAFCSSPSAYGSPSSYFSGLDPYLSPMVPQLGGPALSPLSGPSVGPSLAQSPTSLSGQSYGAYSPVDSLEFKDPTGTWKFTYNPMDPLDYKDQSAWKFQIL
Chain of SPIB (Q01892 whole entry): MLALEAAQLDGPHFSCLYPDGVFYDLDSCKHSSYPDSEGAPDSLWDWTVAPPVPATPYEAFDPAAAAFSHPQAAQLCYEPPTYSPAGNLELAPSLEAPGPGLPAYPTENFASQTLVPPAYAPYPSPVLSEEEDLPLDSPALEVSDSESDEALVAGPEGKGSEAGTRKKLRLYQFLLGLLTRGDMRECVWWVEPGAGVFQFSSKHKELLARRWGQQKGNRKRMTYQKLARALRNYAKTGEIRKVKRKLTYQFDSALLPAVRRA

| Sequence | binding signal [1] | binding signal [2] | binding signal [3] | binding signal [4] | binding signal [5] | binding signal [6] | binding signal [7] | binding signal [8] | binding signal [9] | binding signal [10] | binding signal [11] | binding signal [12] | binding signal [13] | binding signal [14] | binding signal [15] | binding signal [16] | binding signal [17] |
| --- | --- | --- | --- | --- | --- | --- | --- | --- | --- | --- | --- | --- | --- | --- | --- | --- | --- |
| GAATAC | 1.1 fold enrichment (6-mer frequency, TF over GST control) | 1.1 fold enrichment (6-mer frequency, TF over GST control) | 1.11 fold enrichment (6-mer frequency, TF over GST control) | 1.08 fold enrichment (6-mer frequency, TF over GST control) | 1.01 fold enrichment (6-mer frequency, TF over GST control) | 1.16 fold enrichment (6-mer frequency, TF over GST control) | 1.06 fold enrichment (6-mer frequency, TF over GST control) | 1.01 fold enrichment (6-mer frequency, TF over GST control) | 1.05 fold enrichment (6-mer frequency, TF over GST control) | 1.05 fold enrichment (6-mer frequency, TF over GST control) | 1.09 fold enrichment (6-mer frequency, TF over GST control) |  |  |  |  |  |  |
| GAAAAG | 1.05 fold enrichment (6-mer frequency, TF over GST control) | 1.01 fold enrichment (6-mer frequency, TF over GST control) | 1.07 fold enrichment (6-mer frequency, TF over GST control) | 1.04 fold enrichment (6-mer frequency, TF over GST control) | 1.02 fold enrichment (6-mer frequency, TF over GST control) | 1.22 fold enrichment (6-mer frequency, TF over GST control) | 1.1 fold enrichment (6-mer frequency, TF over GST control) | 1.05 fold enrichment (6-mer frequency, TF over GST control) | 1.01 fold enrichment (6-mer frequency, TF over GST control) | 1.11 fold enrichment (6-mer frequency, TF over GST control) | 1.15 fold enrichment (6-mer frequency, TF over GST control) | 1.06 fold enrichment (6-mer frequency, TF over GST control) | 1.11 fold enrichment (6-mer frequency, TF over GST control) | 1.3 fold enrichment (6-mer frequency, TF over GST control) | 1.14 fold enrichment (6-mer frequency, TF over GST control) | 1.04 fold enrichment (6-mer frequency, TF over GST control) | 1.01 fold enrichment (6-mer frequency, TF over GST control) |
| GATTTG | 1.24 fold enrichment (6-mer frequency, TF over GST control) | 1.16 fold enrichment (6-mer frequency, TF over GST control) | 1.22 fold enrichment (6-mer frequency, TF over GST control) | 1.12 fold enrichment (6-mer frequency, TF over GST control) | 1.25 fold enrichment (6-mer frequency, TF over GST control) | 1.39 fold enrichment (6-mer frequency, TF over GST control) | 1.17 fold enrichment (6-mer frequency, TF over GST control) | 1.13 fold enrichment (6-mer frequency, TF over GST control) | 1.19 fold enrichment (6-mer frequency, TF over GST control) | 1.19 fold enrichment (6-mer frequency, TF over GST control) | 1.14 fold enrichment (6-mer frequency, TF over GST control) | 1.11 fold enrichment (6-mer frequency, TF over GST control) | 1.11 fold enrichment (6-mer frequency, TF over GST control) | 1.08 fold enrichment (6-mer frequency, TF over GST control) | 1.12 fold enrichment (6-mer frequency, TF over GST control) | 1.11 fold enrichment (6-mer frequency, TF over GST control) | 1.78 fold enrichment (6-mer frequency, TF over GST control) |
